Consider 40 compounds from PubChem BioAssay (NCATS).

A number with no mark means an inactive call. No rule for the calls is given here.
Potency is read from the fitted curve at half-maximal effect.

The assay concerns HIV-1 nucleocapsid protein NCp7 (binding to TG oligonucleotide). The experiment in a line: HIV Nucleocapsid (AID 346).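 Also: potency is for inhibitors that block NC binding and lower polarization.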 As to conditions: HIV-1 NC / fluorescein-TGTGTGTG probe, fluorescence polarization. A digest of the protocol: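 Fluorescence polarization readout: labelled TG4xF oligo (10 nM) with 100 nM nucleocapsid protein, high-salt (250mM NaCl) Hepes pH 7.5 buffer containing zinc and fresh reducing agents. Compounds added by pin tool; incubation 1 hr, room temperature.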
`COc1ccc(-c2nc3cnc(OC)nc3n(-c3ccccc3)c2=O)cc1`: the Potency was more than 20 µM.
For `COc1ccc(C(=O)N2CCC[C@@]3(CCN(Cc4nccs4)C3)C2)cc1`, the Potency is more than 20 µM.
The result for `Cc1noc(C)c1-c1nc(N(C)C)c2ccccc2n1` reads more than 20 µM; that for `Cn1cccc1C(=O)N1CCC2(CC1)CN(Cc1ccc(C#N)cc1)C2`, more than 20 µM.
With `O=c1c(-c2ccc(F)cc2)nc2cnc(N3CCNCC3)nc2n1-c1ccccc1` the figure was more than 20 µM.
On to `COCCn1c(=O)c(-c2cc(F)cc(F)c2)nc2cnc(Oc3ccc(OC)cc3)nc21`, for which the Potency is more than 20 µM.
In the case of `CN1CCN(c2ncc3nc(-c4ccc(Cl)cc4)c(=O)n(C4CC4)c3n2)CC1`, the Potency was more than 20 µM.
Turning to `COc1cccc(Nc2ncc3nc(C)c(=O)n(C[C@H]4CCCO4)c3n2)c1`, the Potency is more than 20 µM.
For the compound `O=C(c1ccncc1)N1CCC2(CC1)CCN(c1ccccn1)CC2`, the Potency is more than 20 µM.
Turning to `CNc1cc(-c2ccccc2C)ncn1`, the Potency is more than 20 µM.
In the case of `Cc1cccc(CNc2nc(-c3ccc(C(=O)N(C)C)cc3)nc3ccccc23)c1`, the Potency is more than 20 µM.
On to `CCNc1ncc2nc(-c3cccs3)c(=O)n(Cc3cccs3)c2n1`, for which the Potency is more than 20 µM.
As for `O=C(c1cccc(F)c1)N1CCC2(CC1)CN(Cc1ccccc1)C2`, the Potency is more than 20 µM.
As for `O=C(c1cccc(F)c1)N1CCC[C@@]2(CCN(Cc3nccs3)C2)C1`, the Potency was more than 20 µM.
On to `COc1ccccc1-c1cncnc1NCc1cccc(C)c1`, for which the Potency is more than 20 µM.
Consider `O=C(Nc1cccc(F)c1)N1CCC2(CC1)CCN(S(=O)(=O)c1ccccc1)CC2`, for which the Potency is more than 20 µM.
Consider `O=c1c(-c2ccc(Cl)cc2)nc2cnc(Nc3ccccc3)nc2n1C1CC1`, for which the Potency is more than 20 µM.
As for `CNc1nc(-c2ccc3c(c2)OCO3)nc2ccccc12`, the Potency is more than 20 µM.
As for `CC(=O)N1CCC2(CCN(Cc3ccccc3)CC2)CC1`, the Potency is more than 20 µM.
The result for `Cc1cccc(CNc2ccnc(-c3ccccc3CN(C)C)n2)c1` reads more than 20 µM.
As for `COc1cccc(-c2cncnc2Nc2ccc(F)cc2)c1`, the Potency is more than 20 µM.
The result for `COCCn1c(=O)c(-c2cccc(C#N)c2)nc2cnc(N3CCNCC3)nc21` reads more than 20 µM; that for `CC(C)NC(=O)N1CCC2(CC1)CCN(C(=O)c1cnccn1)CC2`, more than 20 µM.
For `CC(=O)NCCNc1ncnc2ccc(-c3cccc(NS(C)(=O)=O)c3)cc12`, the Potency was more than 20 µM.
With `O=C(c1ccncc1)N1CCC2(CC1)CCN(c1ccccc1)CC2` the figure was more than 20 µM; with `c1cncc(-c2cncnc2-n2ccnc2)c1`, more than 20 µM; with `CC(C)NC(=O)N1CCCC2(CCN(C(=O)c3csnn3)CC2)C1`, more than 20 µM.
Consider `COc1ccccc1-c1cncnc1NCCN1CCOCC1`, for which the Potency was more than 20 µM.
As to `O=c1c(-c2cccc(F)c2)nc2cncnc2n1Cc1ccccc1`, the Potency was more than 20 µM.
On to `COCCn1c(=O)c(-c2ccccc2)nc2cnc(Oc3cccc(Cl)c3)nc21`, for which the Potency was more than 20 µM.
The result for `COCCn1c(=O)c(-c2cccc(Cl)c2)nc2cncnc21` reads more than 20 µM; that for `COc1ccc(NC(=O)N2CCCC3(CCN(S(=O)(=O)c4ccccc4)CC3)C2)cc1`, more than 20 µM; that for `CNc1nc(-c2c(C)noc2C)nc2ccccc12`, more than 20 µM.
For `CN1CCN(c2ncc3nc(-c4cn(C)c5ccccc45)c(=O)n(-c4ccccc4)c3n2)CC1`, the Potency was more than 4 µM.
With `CC(C)CN1CC[C@@]2(CCCN(C(=O)c3ccco3)C2)C1`, the Potency was more than 20 µM.
Turning to `CN(C)c1ncnc2ccc(-c3ccccc3C(F)(F)F)cc12`, the Potency was more than 20 µM.
On to `COc1cccc(-c2nc(NC3CCNCC3)c3ccccc3n2)c1`, for which the Potency was more than 20 µM.
`O=c1c(-c2cccc(Cl)c2)nc2cncnc2n1Cc1ccccc1Cl`: the Potency was more than 20 µM.
As to `COc1ccc2[nH]cc(CCNc3ccnc(-c4ccccc4C(F)(F)F)n3)c2c1`, the Potency was more than 20 µM.
Regarding `Cc1noc(C)c1C(=O)N1CCC2(CCN(Cc3ccncc3)CC2)CC1`, the Potency was more than 20 µM.
